“And” between values parts separate entries of the source, which are not always exact repeats. Identical values can stand only once. The source made the active and inactive calls.

Test [1] deals with Plasmodium falciparum Sir2 (PF13_0152, Sir2A). Kind of test: Plasmodium falciparum Sir2A binding compounds – biochemical, small-molecule microarray, 635 nm fluorescence, primary screen (AID 1098).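 Also: score merges spot fluorescence intensity with its signal-to-noise ratio.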 The conditions noted are these: fluorescence 635 nm, higher = more signal.
Test [2] in a line: probe aDKK1 binding to arrayed compounds – biochemical, biotinylated probe, 635/667 nm fluorescence, primary screen (AID 1099).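 Also: score merges 667nm spot fluorescence with signal to noise across triplicate slides; reference of the scale not given here.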 To be noted: small-molecule microarray, higher = more signal.
The nature of test [3]: probe aCHRDL2 binding to arrayed compounds – biochemical, biotinylated probe, 635/667 nm fluorescence, primary screen (AID 1100). To be noted: small-molecule microarray, higher = more signal.
Test [4] is described as follows: change in splice reporter luminescence, either direction, cell-based, HEK293, spliceosome inhibition project, primary screen (AID 1101).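 Also: HEK293 cells carrying a splicing-competent luciferase reporter gene; test concentration not given here.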 To be noted: HEK293 splicing luciferase reporter, 24 h, higher = more signal, called active from +8 up or from −8 down. (In general: In a reporter assay the amount or activity of a reporter protein is the signal.)
For test [5], the target named is Fibroblast growth factor 10 (Homo sapiens) (UniProt O15520). Kind of test: compounds binding fibroblast growth factor 10 – biochemical, small-molecule microarray, 635 nm fluorescence, primary screen (AID 1102). The conditions noted are these: FGF10 binding, fluorescence 635 nm, higher = more signal.
The subject of test [6] is glycogen synthase kinase-3 (GSK3A per assay name; protocol says GSK3B). Kind of test: compounds binding glycogen synthase kinase-3 – biochemical, small-molecule microarray, 635 nm fluorescence, GSK3A, primary screen (AID 1103). Also: the record names both GSK3A and GSK3B. The conditions noted are these: fluorescence 635 nm, higher = more signal.
Test [7] has as its target Epidermal growth factor receptor (Homo sapiens) (UniProt P00533). In words: compounds binding epidermal growth factor receptor – biochemical, small-molecule microarray, 635 nm fluorescence, primary screen (AID 1104).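 Also: score merges 667 nm emission intensity with spot signal to noise over triplicate slides.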 To be noted: EGFR binding, higher = more signal.
For test [8], the target named is Follistatin-related protein 3 (Homo sapiens) (UniProt O95633). Kind of test: compounds binding follistatin-related protein 3 – biochemical, small-molecule microarray, 635 nm fluorescence, primary screen (AID 1105).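 Also: score merges emission near 667 nm and signal to noise per printed spot across three slides.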 To be noted: FSTL3 binding, higher = more signal.
Test [9] has as its target Dickkopf-related protein 1 (Homo sapiens) (UniProt O94907). In words: small molecules binding DKK1 protein – biochemical, small-molecule microarray, 635 nm fluorescence scan, primary screen (AID 1106).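 Also: score merges emission near 667 nm with signal to noise over three replicate slides.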 The conditions noted are these: higher = more signal.
In test [10] the test system is Inhibin beta A chain (activin A). In words: small molecules binding activin A – biochemical, small-molecule microarray, 635 nm fluorescence scan, primary screen (AID 1107).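 Also: mouse activin A protein probed at 4.33 µg/mL on printed slides; score merges bound-protein fluorescence near 667 nm with spot signal-to-noise.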 The conditions noted are these: INHBA, higher = more signal.

Follistatin-related protein 3 (Homo sapiens), sequence (O95633 whole entry, looked up): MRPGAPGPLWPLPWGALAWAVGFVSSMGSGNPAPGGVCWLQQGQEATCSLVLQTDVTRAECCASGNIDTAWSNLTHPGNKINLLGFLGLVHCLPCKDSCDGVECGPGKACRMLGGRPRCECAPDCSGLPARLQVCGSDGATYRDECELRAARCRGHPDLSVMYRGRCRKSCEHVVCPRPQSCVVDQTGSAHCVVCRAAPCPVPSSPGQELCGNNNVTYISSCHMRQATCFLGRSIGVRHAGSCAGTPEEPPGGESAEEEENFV
Dickkopf-related protein 1 (Homo sapiens), sequence (O94907 whole entry, looked up): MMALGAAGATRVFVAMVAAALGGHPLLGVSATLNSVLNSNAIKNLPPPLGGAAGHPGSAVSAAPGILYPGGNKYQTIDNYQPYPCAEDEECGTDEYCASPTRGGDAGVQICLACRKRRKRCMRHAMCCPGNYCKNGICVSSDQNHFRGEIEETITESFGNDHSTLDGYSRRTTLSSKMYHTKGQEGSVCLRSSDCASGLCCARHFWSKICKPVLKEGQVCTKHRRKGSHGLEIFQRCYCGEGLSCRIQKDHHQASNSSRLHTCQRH
Fibroblast growth factor 10 (Homo sapiens), sequence (O15520 whole entry, looked up): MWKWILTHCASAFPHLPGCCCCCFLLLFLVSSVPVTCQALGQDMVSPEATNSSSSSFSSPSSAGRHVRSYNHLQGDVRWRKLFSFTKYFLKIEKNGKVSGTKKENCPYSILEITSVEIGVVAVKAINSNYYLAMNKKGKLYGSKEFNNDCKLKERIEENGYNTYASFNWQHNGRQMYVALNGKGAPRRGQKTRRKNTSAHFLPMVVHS
Epidermal growth factor receptor (Homo sapiens), sequence (P00533 whole entry, looked up): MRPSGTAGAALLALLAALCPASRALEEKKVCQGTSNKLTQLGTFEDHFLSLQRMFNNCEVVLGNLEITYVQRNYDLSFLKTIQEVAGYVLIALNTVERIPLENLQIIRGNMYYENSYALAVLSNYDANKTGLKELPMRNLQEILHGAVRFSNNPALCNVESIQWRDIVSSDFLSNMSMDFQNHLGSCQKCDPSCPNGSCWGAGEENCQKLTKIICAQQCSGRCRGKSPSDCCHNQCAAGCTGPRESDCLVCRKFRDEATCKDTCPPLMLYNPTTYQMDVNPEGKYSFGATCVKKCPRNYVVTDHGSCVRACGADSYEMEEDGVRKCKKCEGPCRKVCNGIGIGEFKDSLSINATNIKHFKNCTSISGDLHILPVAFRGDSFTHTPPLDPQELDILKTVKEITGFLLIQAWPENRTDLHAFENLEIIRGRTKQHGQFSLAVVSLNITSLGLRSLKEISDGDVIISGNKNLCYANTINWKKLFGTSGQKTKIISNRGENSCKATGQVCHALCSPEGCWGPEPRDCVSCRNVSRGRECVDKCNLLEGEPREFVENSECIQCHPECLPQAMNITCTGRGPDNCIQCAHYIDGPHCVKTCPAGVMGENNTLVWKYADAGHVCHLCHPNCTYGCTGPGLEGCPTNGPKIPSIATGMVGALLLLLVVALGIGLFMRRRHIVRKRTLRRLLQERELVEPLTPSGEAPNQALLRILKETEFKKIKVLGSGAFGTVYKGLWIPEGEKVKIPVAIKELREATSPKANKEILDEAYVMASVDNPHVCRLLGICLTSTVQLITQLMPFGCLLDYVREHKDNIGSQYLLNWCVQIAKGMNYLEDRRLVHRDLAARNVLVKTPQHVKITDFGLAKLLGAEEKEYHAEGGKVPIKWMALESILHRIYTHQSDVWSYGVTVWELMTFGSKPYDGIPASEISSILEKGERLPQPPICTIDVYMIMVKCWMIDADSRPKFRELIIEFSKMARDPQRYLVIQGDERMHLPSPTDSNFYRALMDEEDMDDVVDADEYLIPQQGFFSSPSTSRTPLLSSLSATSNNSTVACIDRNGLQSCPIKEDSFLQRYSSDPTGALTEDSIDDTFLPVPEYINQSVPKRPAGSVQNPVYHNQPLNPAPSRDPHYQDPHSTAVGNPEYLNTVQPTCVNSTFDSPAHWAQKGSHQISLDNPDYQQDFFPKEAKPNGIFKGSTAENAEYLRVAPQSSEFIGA

Regarding `CC(C)[Si]1(C(C)C)OCc2cc(CCCc3cc4c(c(CCc5ccccc5)n3)[Si](C(C)C)(C(C)C)OC4)nc(CCc3ccccc3)c21`, the composite z-score in [1] was -1.24 and 0.202; in test [2], -0.181 and -0.246; in test [3] it was 0.057 and -0.55; in [5], -0.0405 and 0.57; in test [6], -0.0221 and 0.559; in test [7], 0.327 and 0.456. Also, the composite z-score is -0.291 and 0.745 in [8]; -0.106 and 0.458 in [9]; 0.557 and 0.0127 in [10]. The z-score in test [4] is -1.52 (inactive) and 0.459 (inactive).

In the case of `C#CCCCON=C1C[C@@H](O)[C@@H](O)[C@@H]2[C@@H]3C(=O)N(C4CCCCC4)C(=O)[C@@H]3CC[C@H]12`, the composite z-score is 0.72 in [1]; 0.149 in test [2]; -0.0642 in [3]; 0.402 in test [5]; 0.355 in test [6]; 0.217 in [7]. In addition, the results for the composite z-score in [8], in test [9] and in test [10] were 0.348, 0.0938 and 0.24, respectively. The z-score in [4] is -0.285 (inactive).

With `C=CCN(CCCC)C(=O)C(c1cccs1)N(C(=O)/C=C\C(=O)O)c1ccc(CCO)cc1` (stereo not given), the composite z-score in test [1] is -0.292 and 0.315; in [2], 0.219 and -0.11; in [3], 0.864 and 1.06; in [5] it was -1.34 and -1.59; in test [6] it was -1.58 and -1.35; in test [7] it was -1.11 and -2.45. Moreover, the composite z-score in test [8] is -0.963 and -2.14; in [9] it was -1.99 and -4.28; in test [10], -1.22 and -1.99. Also, the z-score in [4] was 0.243 (inactive) and -0.284 (inactive).

For `C[N+](C)(C)CCCCCCNC(=O)[C@@H]1C[C@@H]2C(=O)N[C@@H](CCCC[N+](C)(C)C)C(=O)N2[C@@H]1c1ccc(O)cc1`, the composite z-score in test [1] is 0.892 and 0.579; in test [2], -0.126 and -0.175; in [3], 0.229 and 0.305; in [5], 0.606 and 0.803; in [6] it was -0.115 and 0.255; in test [7], 0.0444 and -0.539. Further, the composite z-score in test [8] was 0.8 and 0.827; in test [9] it was 1.11 and 0.869; in test [10], 0.908 and 0.391. In test [4], the z-score is -0.0316 (inactive) and 0.431 (inactive).

As for `C=CC[C@@H](O)c1ccc(O)c2ccccc12`, the composite z-score in test [1] is 1.35 and 1.41; in test [2], -0.05 and -0.227; in test [3], -0.0013 and -0.333; in test [5] it was 0.991 and 1.34; in [6], 0.797 and 1.25; in test [7] it was 1.33 and 1.15. For the same molecule, the composite z-score in test [8] is 1.2 and 1.43; in test [9], 0.817 and 1.14; in test [10], 1.38 and 0.954. Also, in [4], the z-score is -0.879 (inactive) and 3.08 (inactive).

With `C=CCN(CCCC)C(=O)C1N(c2ccc(CCO)cc2)C(=O)C2C(C(=O)O)C3C=CC21O3` (stereo not given), the composite z-score in test [1] was -1.39 and 1.08; in test [2] it was -0.112 and -0.229; in [3] it was 0.354 and 1.07; in test [5] it was -1.48 and -1.93; in test [6], -1.54 and -1.22; in test [7], -1.51 and -2.06. In addition, the composite z-score is -1.76 and -2.15 in [8]; -2.31 and -3.32 in test [9]; -1.59 and -3.61 in test [10]. Further, the z-score in test [4] is -0.378 (inactive) and 0.182 (inactive).

For `COc1ccc(O[C@H]2C=C[C@@H](c3ccccc3)O[C@@H]2COC(=O)CCC(C)=NO[C@H](C)c2cn([C@H](CO)Cc3ccccc3)nn2)cc1`, the composite z-score in [1] was 0.366 and 0.205; in test [2], 0.416 and -0.0879; in test [3] it was -0.305 and -0.291; in test [5], -0.0593 and 0.263; in test [6], -0.018 and 0.173; in [7], 0.188 and 0.353. The composite z-score is 0.73 and 0.397 in [8]; 1.12 and 1.39 in [9]; 0.164 and 0.485 in test [10]. The z-score in test [4] was -0.643 (inactive) and -1.07 (inactive).

On to `CC(CO)N1C(=O)[C@@H]2C3C(=O)OCCC=C[C@H]3OC23C=CCN(CCN2CCOCC2)C(=O)[C@@H]13` (stereo not given in full), for which the composite z-score in test [1] was 0.53 and 0.55; in test [2], -0.278 and 0.0598; in test [3] it was -0.389 and 0.466; in test [5] it was -0.131 and -0.0694; in test [6], -0.496 and 0.65; in test [7], -0.51 and -0.235. Moreover, the composite z-score in test [8] is -0.0214 and -0.166; in test [9], 0.0325 and -0.442; in test [10], 0.621 and 1.59. For the same molecule, the z-score in test [4] was 0.388 (inactive) and -0.153 (inactive).

`C=CCN(CCCCC)C(=O)C1N(CCCCCCO)C(=O)C2C(C(=O)O)C3C=CC21O3` (stereo not given): the composite z-score in test [1] is 1.34 and 1.33; in test [2], -0.3 and -0.257; in test [3], 0.933 and 0.677; in test [5], -1.23 and -1.99; in test [6] it was -0.699 and -1.32; in [7], -1.76 and -2.1. Moreover, the composite z-score in [8] is -2.21 and -0.897; in test [9] it was -3.08 and -2.95; in test [10], -0.194 and -1.46. The z-score in test [4] was -0.372 (inactive) and 0.305 (inactive).

`C=C[C@H](OC)[C@@H](O)c1ccc(OCCO)cc1`: the composite z-score in [1] is 0.972 and 1.8; in test [2] it was -0.458 and -0.428; in test [3] it was 0.915 and 0.789; in test [5], -1.07 and -0.623; in [6], -1.69 and -0.885; in test [7], -2.13 and -1.16. Moreover, the composite z-score in test [8] is -1.95 and -1.72; in test [9], -1.55 and -0.654; in test [10] it was -0.731 and -1.25. Besides, the z-score in [4] is -0.957 (inactive) and -0.233 (inactive).

On to `C[C@@H]1CN2[C@@H](CC[C@@H](C)[C@@H]2c2ccc(Br)cc2)C(=O)O1`, for which the composite z-score in test [1] was -0.638 and -0.597; in test [2], -0.295 and -0.239; in test [3] it was -0.211 and -0.583; in [5] it was -0.0428 and 0.337; in test [6] it was -0.534 and -0.046; in [7], 0.167 and 0.49. Besides, the composite z-score in [8] is -0.579 and -0.462; in test [9], 0.313 and 0.233; in [10], 0.502 and 0.45. Besides, the z-score in test [4] was -0.142 (inactive) and -1.21 (inactive).

In the case of `CC(CO)N1C(=O)[C@@H]2C3C(=O)OCCC=C[C@H]3OC23C=CCN(C(C)(C)C)C(=O)[C@@H]13` (stereo not given in full), the composite z-score is -0.117 and -0.15 in [1]; -0.216 and 0.073 in [2]; 0.254 and 0.178 in test [3]; -0.941 and 0.229 in test [5]; -0.875 and 0.449 in [6]; -0.839 and -0.726 in test [7]. The composite z-score is -0.464 and 0.008 in [8]; -0.476 and -0.008 in test [9]; 0.298 and 1.11 in test [10]. Moreover, the z-score in test [4] is 0.612 (inactive) and -0.541 (inactive).

As to `C[C@@H](c1ccccc1)N1C(=O)[C@H]2[C@H]3[C@H](O)[C@H](O)CC(=O)[C@@H]3CC[C@H]2C1=O`, the composite z-score is 0.11 in test [1]; -0.152 in test [2]; -0.706 in test [3]; 0.685 in test [5]; 0.59 in test [6]; 0.43 in test [7]. Besides, the figures for the composite z-score in test [8], in test [9] and in test [10] were 0.599, 0.943 and -0.838, respectively. Besides, in [4], the z-score is -1.26 (inactive).

As to `C=C[C@@H](C)[C@@H](O)c1ccc(OCCO)cc1`, the composite z-score in [1] is 0.886 and 1.38; in test [2], -0.265 and -0.238; in test [3], 1.09 and 0.349; in test [5], -1.75 and -1.12; in test [6], -0.736 and -0.659; in test [7], -2.13 and -2.11. Moreover, the composite z-score in [8] is -1.25 and -1.05; in test [9], -2.51 and -1.8; in test [10], -3.81 and -0.988. Further, in test [4], the z-score was 0.26 (inactive) and -1.46 (inactive).

`COC(=O)C1=C(C)N(Cc2ccccc2)C2=C3C(=O)N(C)C(=O)[C@@H]3[C@@](O)(C(=O)OC)C(=O)N2[C@@H]1c1ccccc1`: the composite z-score in test [1] was -0.0387 and 0.0245; in test [2] it was 0.0287 and -0.103; in test [3] it was -0.282 and -0.486; in test [5], 0.786 and 0.387; in [6] it was 0.0745 and 0.608; in test [7], 0.533 and 0.834. The composite z-score in test [8] is 0.285 and 0.502; in test [9], 0.103 and 0.211; in [10] it was 0.476 and 0.292. The z-score in test [4] is -0.18 (inactive) and -0.675 (inactive).

As to `COC(=O)[C@H](C)NC(=O)CCC1CC(OC(=O)NCCc2ccc(F)cc2)CC2(CCCC(COC(=O)NCCCN3CCCC3=O)O2)O1` (stereo not given in full), the composite z-score in test [1] was 1.07; in [2] it was -0.0361; in test [3], 0.778; in test [5], 1.14; in test [6], 1.28; in test [7] it was 0.597. In addition, the composite z-score is 1.36 in test [8], 1.44 in test [9] and -0.0362 in test [10]. In addition, the z-score in test [4] is -0.247 (inactive).

The values are drawn from PubChem BioAssay.
